Data as given in PubChem BioAssay AID463190 (Sanford-Burnham Center for Chemical Genomics, 2010).
The campaign covered roughly 330,000 compounds. About 7,300 (2.2%) were called active.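 The calls were made as follows: active = inhibition of at least 40%; inactive = the rest.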 Many of the other results were omitted from the sample, so actives are more common in it than they were.

experiment: growth inhibitors of tim10-1 mutant yeast, primary screen, luminescence, uHTS (AID 463190);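 also: mutant grown at 25 °C; 0% = DMSO wells with yeast and 100% = wells holding no yeast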; settings: S. cerevisiae tim10-1 ts strain growth, BacTiter-Glo, 24 h; at 20 µM; hits give high values

inhibition, active:
COc1ccc2nc(/N=C(\N)NC(=O)Nc3ccccc3)nc(C)c2c1 50%
O=C(NCc1ccco1)c1cccn2c(=O)c3c4c(sc3nc12)CCCC4 41.6%
CSc1ccc(S(=O)(=O)NCc2ccc(Cl)cc2)cc1 44.8%
C#CCN1C(=O)C(O)(CC(=O)c2cc(OC)ccc2OC)c2ccccc21 (stereo not given) 41.9%
COC(=O)c1cc(S(=O)(=O)N2CCN(c3cc(C)ccc3C)CC2)c[nH]1 41.6%
CN(c1ccccc1)S(=O)(=O)c1ccc(NC(=O)COc2ccccc2)cc1 40.2%
COc1ccccc1N1CCN(C(=O)c2cc(=O)c3cc(C)cc(C)c3o2)CC1 45.3%
O=C(Nc1nc(-c2ccco2)c(-c2ccco2)s1)c1ccco1 59.7%
O=C(Nc1ccc(Br)cn1)c1ccc([N+](=O)[O-])o1 66.6%
CC(=NCc1ccco1)c1c(C(F)(F)F)[nH]n(-c2nc3ccccc3s2)c1=O 75.2%
CCOC(=O)c1ccc(NC(=O)c2nc[nH]c2C(=O)NCc2ccccc2)cc1 41.1%
Cc1nc2sc(C(=O)c3ccccc3)c(N)c2c2c1CCCC2 42.2%
COc1ccc(S(=O)(=O)Nc2ccc(O)c(Sc3nc4ccccc4s3)c2)cc1 44.6%

inhibition, inactive:
CN1CN(C)c2ccc([N+](=O)[O-])c3cccc1c23 9.35%
CC1CN(C(=O)c2ccc([N+](=O)[O-])s2)CC(C)O1 (stereo not given) 17.2%
Cc1ccc(CCNC(=O)C2CCN(S(=O)(=O)N3CCCC3)CC2)cc1 4.68%
COc1ccc(C(=O)CN2C(=O)NC3(CCc4ccccc43)C2=O)c(OC)c1 (stereo not given) -9.01%
C/C(=N\Nc1ccc([N+](=O)[O-])cc1)c1ccc(-n2nncc2C(C)(C)C)cc1 -1.51%
CN(C(=O)CSc1nnc(Nc2ccccc2)s1)C1CCS(=O)(=O)C1 (stereo not given) 8.97%
Cc1cc(Nc2ccc(Br)cc2)nc2ccccc12 29.6%
C=CCOc1ccc(/C=C2/C(=O)ON=C2C)cc1OCC 5.79%
O=C(O)c1ccccc1CSc1nc2ccccc2s1 2.18%
CCN=C1S/C(=C\c2cc(Br)ccc2OCC(=O)OCC)C(=O)N1CC 25.5%
O=C(CCNC(=O)c1ccccc1)Nc1nc2ccccc2s1 -11%
CCc1noc(C)c1C(=O)Nc1nc2ccc(OC)cc2s1 26.7%
CN(C)Cc1c(O)ccc2c(=O)c(-c3ccccc3Cl)coc12 1.49%
Cc1ccc(Nc2c(F)c(F)c(F)c(F)c2C(=O)O)c(C)c1 -6.12%
CCC(C)(C)NC(=O)C(c1ccc(OC)cc1)N(C(=O)CCC(=O)Nc1cc(C)on1)c1ccc(OC)cc1OC (stereo not given) 6.97%
O=C(CS(=O)(=O)c1ccccc1)Nc1ccc(S(=O)(=O)Nc2ccccn2)cc1 0.086%
CCOC(=O)c1nnn(-c2nonc2-n2cccc2)c1CN1CCC(C(=O)OCC)CC1 31.9%
CCc1cccc(CC)c1NC(=S)Nc1ccc2cn[nH]c2c1 18.2%
O=C(O)C1C2C=CC(C2)C1C(=O)NCc1ccccc1 (stereo not given) -21.1%
CC1(C)CC(=O)C=C(c2ccc(Cl)c(C(F)(F)F)c2)C1 0.973%
COc1cc(N2C(=O)CSC2=S)cc(OC)c1OC -10%
COc1ccc(N(C)C(=O)C2CCN(S(=O)(=O)c3cccc4nsnc34)CC2)cc1 6.33%
O=C1C=C(c2cc(C(F)(F)F)cc(C(F)(F)F)c2)C[C@@H](c2ccc3c(c2)OCO3)C1 -2.52%
CCc1nc2nc(C)c(NS(=O)(=O)c3ccc4c(c3)CCCC4)c(=O)n2[nH]1 -10.4%
Cc1[nH]c2ccc(C(=O)N3CCN(C)CC3)cc2c1C -12.6%
CC(Oc1cccc(NC(=O)c2cccs2)c1)C(=O)c1ccccc1 (stereo not given) 27.6%
Cc1cccc(C)c1NC(=O)CSc1nnc(-c2ccccc2)n1Cc1ccc2c(c1)OCO2 21.2%
NC(=O)C1=C[C@@H](c2ccc3c(c2)OCO3)C[C@@H](OCCCCO)O1 -9.86%
O=C(/C=C/c1cccs1)NCc1cccnc1 8.39%
COc1ccc(-n2c(SCC(=O)OC(C)C)nnc2-c2ccccn2)cc1 34.2%
O=C(CN1CCN(c2ncc(C(F)(F)F)cc2Cl)CC1)Nc1ccc2c(c1)OCO2 28.8%
COc1ccccc1OCCNCC(O)COc1cccc2[nH]c3ccccc3c12 (stereo not given) 22.3%
COC(=O)c1ccc(/C=C2/C(=O)Oc3ccccc32)cc1 39.9%
CCCC(C)C(=O)NCc1ccncc1 (stereo not given) 27.9%
CCCCCCC(O)(CCN1CCCCC1)c1ccccc1 (stereo not given) 7.54%
CN(Cc1c(F)cccc1Cl)C(=O)CNC(=O)c1ccc2c(c1)OCO2 7.42%
O=C(Cc1ccccc1)Nc1ccc(C(=O)Nc2ccccc2C(=O)O)cc1 1.08%
Cc1ccc2nc(N3CCN(C(=O)c4ccco4)CC3)sc2c1 6.64%
Cc1cc(C)n(C(=O)CCNC(=O)c2ccccc2Cl)n1 -10.3%
CCOC(=O)C1(C(F)(F)F)N=C(N(C)C)OC(N(C)C)=N1 0.707%
Cc1cc(C)cc(NC(=O)NC2CCCCCCC2)c1 14.5%
CCOC(=O)c1sc(N)c(C#N)c1COC(=O)C1=COCCO1 9.07%
Cc1ccc(Cl)cc1NC(=O)C1CCCN(c2cnccn2)C1 (stereo not given) 12.5%
Cc1cnc(C(=O)Oc2cccc(Cl)c2Cl)cn1 -10.1%
CCCCN1C(=S)NC[C@@H]1C(C)CC (stereo not given in full) 20.5%
C/C(=N/O)c1ccc(N2C(=O)C3C4C=CC(C3C2=O)C2C3C(=O)N(c5ccc(/C(C)=N/O)cc5)C(=O)C3C42)cc1 (stereo not given) 6.62%
COc1ccc(CNC(=O)COc2ccccc2C(=O)c2cnn(-c3ccccc3)c2)cc1OC 4.14%
